These results are taken from PubChem BioAssay AID977607 (Broad Institute, 2014).

Out of some 1,500 compounds screened, about 460 (31%) were called active. Roughly 1% stayed inconclusive and do not appear here. These entries were drawn from the full list. Potency and affinity values are given separately. A number with no mark means an inactive call.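 How the source made its calls: active means curve reaches 40% activation over neutral controls at an AC40 no higher than the top valid tested concentration; inconclusive means no clear call, values can overlap the other calls; inactive means signal moving opposite to the expected increase, and the rest.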

This experiment can be described thus: activators of glucose-dependent insulin secretion, dose response, cell-based, INS-1E, Gaussia luciferase, luminescence, cherry-pick, set 2 (AID 977607).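 Further: 0% = median of the plate neutral control wells.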 Conditions: INS-1E GLuc insulin secretion reporter, 2-3 h, hits give high values; at 35 µM, 100% = signal doubled over neutral wells unless noted.
As to `CCc1nc2n[nH]c(N)c2c2c1CCCC2`, the max activation was 65.3%.
Then `CCc1cc(=O)oc2c(CNCc3ccc(OC)cc3OC)c(O)c(Cl)cc12`, with 20.4%; and `COCCNC(=O)c1cc2c(c(-c3cccc(C#Cc4ccc(OC)c(OC)c4)c3)n1)[C@H](CCO)N(S(=O)C(C)(C)C)C2` (some centres undefined), with 8.82% [at 11 µM, 100% = signal doubled over neutral wells]; and `CC(C)(C)c1ccc(S(=O)(=O)N2CC(C(=O)O)Oc3ccc(Cl)cc32)cc1` (centres undefined), with -11.3% [at 0.015 µM, 100% = signal doubled over neutral wells].
Then `COc1ccc(C(=O)Nc2nnc(-c3cccs3)s2)cc1`, with -13.2% [at 0.135 µM, 100% = signal doubled over neutral wells]; and `Cc1ccccc1C(=O)NC1CCSC1=O` (centres undefined), with -21.5% [at 0.005 µM, 100% = signal doubled over neutral wells]; and `CN(C)CCCN(C(=O)CCOc1ccccc1)c1nc2c(F)cccc2s1`, with -32.2% [at 11 µM, 100% = signal doubled over neutral wells].
Then `OC1(C#Cc2c(-c3ccsc3)sc3ccccc23)CCCCC1`, with 50.8%; and `Cc1cc(-c2ccccc2)n2nc(N)nc2n1`, with -24.8% [at 0.046 µM, 100% = signal doubled over neutral wells]; and `O=c1c2ccccc2nnn1Cc1ccccc1`, with -23.5% [at 0.42 µM, 100% = signal doubled over neutral wells].
Take `Cc1ccc2nc(N3CCN(C(=O)CCCC(=O)O)CC3)nc(-c3ccccc3)c2c1`: the max activation is 12.5% [at 11 µM, 100% = signal doubled over neutral wells].
Then `COC(C)(C)c1cc(C(C)(C)C)nc(N)n1`, with -18.4% [at 0.005 µM, 100% = signal doubled over neutral wells]; and `COc1cccc(-n2c(=O)c3ccccc3n(CC(=O)NCC3CCCO3)c2=O)c1` (centres undefined), with -15.9% [at 0.015 µM, 100% = signal doubled over neutral wells].
Then `O=C(COc1ccccc1)N(Cc1cccc(F)c1)C1CCS(=O)(=O)C1` (centres undefined), with -16.7% [at 3.8 µM, 100% = signal doubled over neutral wells].
With `CC(Oc1ccc2c3c(c(=O)oc2c1)CCCC3)C(=O)NCc1cccnc1` (centres undefined) the figure was 27.7% [at 0.42 µM, 100% = signal doubled over neutral wells]; with `O=C(COC(=O)c1cccnc1Cl)Nc1cc(S(=O)(=O)N2CCCCCC2)ccc1Cl`, -32.2%.
`COc1cc(OC)c(OC)cc1CCC(C)NC(=O)Cc1ccccc1` (centres undefined): the max activation is 27.7% [at 0.005 µM, 100% = signal doubled over neutral wells].
For the molecule `CCOc1ncccc1C(=O)NC(C)CCc1ccccc1` (centres undefined), the max activation is 29.7%.
With `C[C@H]1CN=C(N(C)C)N1CC1CCCC1` the figure was -12% [at 0.015 µM, 100% = signal doubled over neutral wells]; with `Cc1ccc(C(=O)N2CCN3C(=O)c4ccccc4C23c2ccccc2)cc1` (centres undefined), -24.9%.
Then `CN(Cc1ccccc1)c1nc2c(c(=O)[nH]c(=O)n2C)n1Cc1ccccc1`, with 14.1% [at 11 µM, 100% = signal doubled over neutral wells].
With `C=CCn1c(SCc2ccccc2)nc2c1c(=O)[nH]c(=O)n2C` the figure was -13.1% [at 0.015 µM, 100% = signal doubled over neutral wells]; with `Cn1c(=O)[nH]c(=O)c2c1nc(NC1CCCC1)n2Cc1ccccc1`, -12.1% [at 0.0016 µM, 100% = signal doubled over neutral wells].
On to `CCCCCCn1c(SCC(C)C)nc2c1c(=O)[nH]c(=O)n2C`, for which the max activation is 12.8%.
With `O=C(O)C(Cc1ccc(O)cc1)N1C(=O)c2ccccc2C1=O` (centres undefined) the figure was -22% [at 0.046 µM, 100% = signal doubled over neutral wells]; with `COc1ccc(CCN(C)C(=O)Cn2c(=O)oc3ccccc32)cc1OC`, -16.4%; with `CCOc1ccc2oc(C(=O)N(C)CCc3ccc(OC)c(OC)c3)c(C)c2c1`, 47.7%.
With `Cc1ccc(Nc2ncnc3sccc23)c(C)c1` the figure was -16% [at 0.015 µM, 100% = signal doubled over neutral wells]; with `CCCCc1c(-c2ccccc2OC)ncn1Cc1ccc(C)cc1`, -22.3% [at 11 µM, 100% = signal doubled over neutral wells]; with `COc1ccc(CCN2C(=O)CC(Cc3ccccc3)C2=O)cc1OC` (centres undefined), -9.21% [at 0.046 µM, 100% = signal doubled over neutral wells].
`CCCCc1c(-c2ccccc2OC)ncn1C(C)c1ccccc1` (centres undefined): the max activation is 37.1%.
Take `CCOc1cc(C2C3=C(CC(C)(C)CC3=O)Nc3n[nH]c(C)c32)ccc1O` (centres undefined): the max activation was -17.9% [at 0.015 µM, 100% = signal doubled over neutral wells].
`c1csc(-c2nc(NCC3CCCO3)c3ccccc3n2)c1` (centres undefined): the max activation was 39.8% [at 11 µM, 100% = signal doubled over neutral wells].
Then `Cn1nnnc1Sc1ncnc2scc(-c3ccc(F)cc3)c12`, with -12.9% [at 0.42 µM, 100% = signal doubled over neutral wells].
With `COc1ccc(C[C@H]2CN3C(=NC[C@@H]3Cc3ccccc3)N2CCNC(=O)CCC2CCCCC2)cc1` the figure was 62.1%; with `NC1=NC[C@H](Cc2ccccc2)N1CCCCC1CCCCC1`, -33.4% [at 11 µM, 100% = signal doubled over neutral wells]; with `Cc1cc(NS(=O)(=O)c2ccc(NC(=O)C(C)Oc3ccccc3Cl)cc2)no1` (centres undefined), -22.4% [at 0.015 µM, 100% = signal doubled over neutral wells].
Then `CCOc1ccccc1CNC(c1ccccc1)c1ccccc1`, with -22.9% [at 11 µM, 100% = signal doubled over neutral wells]; and `O=C(Nc1ncn[nH]1)c1ccc(Cl)c(Cl)c1`, with -14.6% [at 0.135 µM, 100% = signal doubled over neutral wells]; and `COc1cc2ccc(C(C)=NNC(N)=S)cc2cc1OC`, with -23.9% [at 0.135 µM, 100% = signal doubled over neutral wells].
For the molecule `C/C(=N\NC(=O)CO/N=C(\C)c1cccs1)c1ccc(N)cc1`, the max activation is -25.9%.
Then `CC(C)CCN1C(=O)CSCC1(C)C(=O)NC(C)C` (centres undefined), with -10.4%; and `Cc1cccn2cc(CNS(=O)(=O)c3ccc4ccccc4c3)nc12`, with 34% [at 3.8 µM, 100% = signal doubled over neutral wells].
Then `COCCn1c(=S)[nH]c2sc3c(c2c1=O)CCCC3`, with -29.9% [at 11 µM, 100% = signal doubled over neutral wells].
With `COc1cc(CN2CCC(n3nccc3NC(=O)C3CCOC3)CC2)ccc1F` (centres undefined), the max activation is -11.8%.
With `COc1ccccc1-n1cnc2sc(C)c(C)c2c1=O` the figure was 29.4% [at 11 µM, 100% = signal doubled over neutral wells]; with `COc1ccc(C(=O)OCC(=O)NC(=O)NC2CCCC2)cc1OC`, -7.36% [at 0.005 µM, 100% = signal doubled over neutral wells].
Then `COc1ccc(S(=O)(=O)NC2CCCCC2)cc1C`, with 14.2% [at 3.8 µM, 100% = signal doubled over neutral wells].
With `COc1ccc(C2N(c3ccccc3)C(=O)C2(F)F)cc1OC` (centres undefined) the figure was -13.7%; with `CCSc1nnc2ccc(-c3ccc(C)cc3)nn12`, 18.5% [at 0.015 µM, 100% = signal doubled over neutral wells].
With `O=C(COc1ccccc1)Nc1ccccc1C(=O)NC1CC1`, the max activation was -11.7% [at 0.046 µM, 100% = signal doubled over neutral wells].
Consider `O=C(CC(c1ccccc1)c1ccco1)N1CCOCC1` (centres undefined), for which the max activation is 18.9% [at 1.2 µM, 100% = signal doubled over neutral wells].
Turning to `CC(=O)c1c(O)c2cccc3c2n(c1=O)CCC3`, the max activation was -22.5% [at 0.046 µM, 100% = signal doubled over neutral wells].
With `Cc1ccccc1S(=O)(=O)N1CC(=O)N2[C@@H](CO)[C@H](c3ccc(C#CCC4CCCC4)cc3)[C@@H]2C1` the figure was 276% [at 35 µM]; with `CCC(=O)Nc1cc(C(C)(C)C)ccc1C(C)=O`, -23.6% [at 0.135 µM, 100% = signal doubled over neutral wells]; with `O=C(c1cccs1)N(Cc1ccccn1)Cc1ccco1`, -16.4% [at 0.015 µM, 100% = signal doubled over neutral wells].
Consider `CN1CCN(c2ccc(CNC(=O)C3(C)Cc4c(-c5ccccc5)ccnc4O3)cc2)CC1` (centres undefined), for which the max activation is -21.2% [at 0.005 µM, 100% = signal doubled over neutral wells].
Then `COc1ccc2c(c1)CCc1cc(C(=O)O)sc1-2`, with -25.3% [at 0.135 µM, 100% = signal doubled over neutral wells]; and `CNC(=O)c1[nH]nc2c1CCc1cc(OC)ccc1-2`, with -16.9% [at 0.005 µM, 100% = signal doubled over neutral wells].
